# Data from PubChem BioAssay (Tox21).
# Results filed as inconclusive are left out. Where a call stands in place of a potency, no number is given. Calls of active or inactive are those of the source. Unless noted, the call rests on the fitted dose curve; in most records, active means well fitted curve in the direction sought with a large enough effect in the repeat runs; inconclusive means weak or mixed curves; inactive means no such curve, though single readings can be large; an effect the other way counts as inactive or inconclusive.
# Assays:
# [1] = molecular target: Retinoic acid receptor RXR-alpha (Homo sapiens) (UniProt P19793); experiment: qHTS assay to identify small molecule agonists of the RXR signaling pathway (AID 1159527; calls by dose curve; further: nearly all actives have a fitted effect of over 35% in size; further: potency means the concentration at half of the fitted maximal effect)
# In short: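 Cells plated at 2,000/well, rested 5 hr at 37 C, pin-dosed with DMSO compound solutions, incubated 16 hr, then loaded with B/G FRET substrate for 2 hr at RT before dual-emission fluorescence reading.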
# [2] = qHTS assay to identify small molecule agonists of the RXR signaling pathway - cell viability counter screen (AID 1159529); further: nearly all actives have a fitted effect of over 50% in size; further: potency means the concentration at half of the fitted maximal effect
# In short: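 Steps: seed RXR-alpha-UAS-bla HEK 293T cells in assay medium containing 2% charcoal-stripped FBS; incubate 5 hr; add compounds in DMSO; incubate 16 hr at 37 C; after the bla read, add CellTiter-Glo and read luminescence at 30 min.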
# [3] = qHTS assay to identify small molecule antagonists of the retinoid acid receptor (RAR) signaling pathway - cell viability counter screen (AID 1159551); further: nearly all actives have a fitted effect of over 35% in size; further: potency means the concentration at half of the fitted maximal effect
# In short: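 ATP-based viability, C3RL4 cells, 6 h at 37 C with 1 uM final retinol co-added after compound; luminescence read 30 min post CellTiter-Glo, RT.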
# [4] = qHTS assay to identify small molecule antagonists of the retinoic acid receptor (RAR) signaling pathway (AID 1159552; further: nearly all actives have a fitted effect of over 50% in size)
# In short: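 Retinol at 1 uM final stimulated RARE-luciferase expression in C3RL4 cells exposed to test compounds for 6 hr at 37 C. Reduced luminescence, read 30 min after detection reagent, indicated pathway antagonism.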
# [5] = qHTS assay to identify small molecule antagonists of the estrogen related receptor (ERR) signaling pathway from Tox21 library - cell viability counter screen (AID 1224834); further: nearly all actives have a fitted effect of over 30% in size
# In short: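 Compounds in DMSO were pinned onto ERR cells that had been incubated for 6 h, and the plates were held at 37 C for 17.5 h. CellTiter-Fluor reagent was then added and fluorescence was measured after 30 min.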
# [6] = molecular target: Luciferin 4-monooxygenase (Photinus pyralis) (UniProt P08659); experiment: qHTS assay to identify small molecule inhibitors of firefly luciferase (AID 1224835); further: nearly all actives have a fitted effect of over 25% in size; further: potency means the concentration at half of the fitted maximal effect
# In short: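 Quantitative HTS format; KM concentrations of both substrates. Purified P. pyralis FLuc activity quantified from luminescence images.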
# [7] = qHTS assay to identify small molecule agonists of the constitutive androstane receptor (CAR) signaling pathway - cell viability counter screen (AID 1224836); further: nearly all actives have a fitted effect of over 45% in size
# In short: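 Cells were seeded and incubated 4 hrs. Compounds were added across 15 concentrations together with PK11195 at 0.75 uM final. Plates were incubated 23 hrs at 37 C. CellTiter-Fluor was added and fluorescence measured.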
# [8] = qHTS assay to identify small molecule antagonists of the constitutive androstane receptor (CAR) signaling pathway - cell viability counter screen (AID 1224837); further: nearly all actives have a fitted effect of over 45% in size
# In short: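 Cells are seeded, rested 4 hr at 37 C/5% CO2, dosed with compound (15-point series) and 50 nM CITCO, incubated a further 23 hr, and then CellTiter-Fluor reagent is added before fluorescence is read. The line is HepG2 with stable hCAR and CYP2B6-2.2kb.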
# [9] = molecular target: Nuclear receptor subfamily 1 group I member 3 (Homo sapiens) (UniProt Q14994); experiment: qHTS assay to identify small molecule antagonists of the constitutive androstane receptor (CAR) signaling pathway (AID 1224838);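 further: HepG2 cells stably expressing hCAR with CYP2B6 luciferase reporter stimulated by CITCO; nearly all actives have a fitted effect of over 40% in size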
# In short: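 Luminescence from a CYP2B6-2.2kb promoter reporter in hCAR-expressing HepG2 cells reflects CAR signaling. Cells received compounds at 15 concentrations and 50 nM CITCO (final), then incubated 24 h at 37 C/5% CO2.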
# [10] = molecular target: Nuclear receptor subfamily 1 group I member 3 (Homo sapiens) (UniProt Q14994); experiment: qHTS assay to identify small molecule agonists of the constitutive androstane receptor (CAR) signaling pathway (AID 1224839); further: nearly all actives have a fitted effect of over 15% in size; further: potency means the concentration at half of the fitted maximal effect;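 on activation: HepG2 cells stably carrying human CAR and a CYP2B6 luciferase reporter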
# In short: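 Cells were plated and incubated 4 hrs, then dosed with compounds at 15 concentrations. PK11195 was added to 0.75 uM final. After 24 hrs at 37 C, luciferase luminescence was measured.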
# [11] = qHTS assay to identify small molecule antagonists of the estrogen related receptor signaling pathway with the pleiotropic PPARgamma coactivator (PGC) from Tox21 10K library - cell viability counter screen (AID 1224840; active means well fitted cell-killing curve with a large enough effect in the repeat runs, not every such curve was filed as active; further: nearly all actives have a fitted effect of over 40% in size)
# In short: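 Cell viability is measured by CellTiter-Fluor fluorescence in PGC/ERR cells that receive compounds after a 6-hour attachment period and are then incubated 17.5 hours at 37 C.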
# [12] = qHTS assay to identify small molecule agonists of the estrogen related receptor signaling pathway with the pleiotropic PPARgamma coactivator (PGC) from Tox21 10K library (AID 1224842); further: nearly all actives have a fitted effect of over 15% in size
# In short: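 PGC/ERR reporter cells (NTP line) were seeded 2,000 per well, rested 6 h at 37 C/5% CO2, then pin-dosed with compounds in DMSO for 18 h at 37 C; luciferase read by One-Glo luminescence after 30 min at room temperature.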
# [13] = qHTS assay to identify small molecule antagonists of the estrogen related receptor signaling pathway with the pleiotropic PPARgamma coactivator (PGC) from Tox21 10K library (AID 1224841; call rule not given here; further: actives are mostly falling curves and most rising ones were filed inactive; nearly all actives have a fitted effect of over 50% in size)
# In short: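 Cells stably carrying the PGC/ERR reporter, seeded at 2,000 per well, received pin-transferred compounds 6 h post-plating. Exposure lasted 18 h at 37 C. Signal: One-Glo luminescence.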
# [14] = qHTS assay to identify small molecule agonists of the retinoic acid receptor (RAR) signaling pathway (AID 1159553); conditions: C3RL4 RARE luciferase reporter, agonist, 6 h; activation: at 73.3 µM (top of the series)
# In short: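 Quantitative high-throughput format: the Tox21 10K library was tested on C3RL4 RARE-luciferase cells for 6 hr at 37 C and 5% CO2, with luminescence measured after a 30 min room-temperature reagent step.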
# [15] = qHTS assay to identify small molecule antagonists of the estrogen related receptor (ERR) signaling pathway - cell viability counter screen (AID 1224818);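 further: viability measured after 17.5 h of compound exposure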
# In short: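 Quantitative high-throughput viability counter screen in ERR cells. Compounds (DMSO) incubated 17.5 h at 37 C; read-out was CellTiter-Fluor fluorescence.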
# [16] = qHTS assay to identify small molecule antagonists of the estrogen related receptor signaling pathway with the pleiotropic PPARgamma coactivator (PGC) cell viability counter screen (AID 1224822)
# In short: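 Cytotoxicity in the PGC/ERR cell line is assessed with CellTiter-Fluor, read as fluorescence intensity 30 min after reagent addition, following 17.5 h compound treatment at 37 C.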
# [17] = qHTS assay to identify small molecule antagonists of the estrogen related receptor (ERR) signaling pathway (AID 1224819;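 further: luminescence from an ERR-driven luciferase reporter measured with One-Glo reagent; nearly all actives have a fitted effect of over 50% in size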)
# In short: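 ERR reporter cell line (NTP) plated at 2,000 cells/well, settled 6 h at 37C/5% CO2, then exposed to LOPAC compounds for 18 h at 37C. One-Glo luciferase luminescence read after 30 min at room temperature.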
# [18] = system: estrogen-related receptor alpha (ERRalpha) with PGC-1alpha coactivator, human; experiment: qHTS assay to identify small molecule antagonists of the estrogen related receptor signaling pathway with the pleiotropic PPARgamma coactivator (PGC) (AID 1224821; calls by dose curve)
# In short: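 PGC/ERR reporter cells; 6 h pre-incubation 37 C/5% CO2; pin-tool compound in DMSO, 18 h 37 C; One-Glo added, 30 min RT; luminescence read. qHTS antagonist mode.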
# Sequence of Retinoic acid receptor RXR-alpha (Homo sapiens) (P19793 whole entry, looked up): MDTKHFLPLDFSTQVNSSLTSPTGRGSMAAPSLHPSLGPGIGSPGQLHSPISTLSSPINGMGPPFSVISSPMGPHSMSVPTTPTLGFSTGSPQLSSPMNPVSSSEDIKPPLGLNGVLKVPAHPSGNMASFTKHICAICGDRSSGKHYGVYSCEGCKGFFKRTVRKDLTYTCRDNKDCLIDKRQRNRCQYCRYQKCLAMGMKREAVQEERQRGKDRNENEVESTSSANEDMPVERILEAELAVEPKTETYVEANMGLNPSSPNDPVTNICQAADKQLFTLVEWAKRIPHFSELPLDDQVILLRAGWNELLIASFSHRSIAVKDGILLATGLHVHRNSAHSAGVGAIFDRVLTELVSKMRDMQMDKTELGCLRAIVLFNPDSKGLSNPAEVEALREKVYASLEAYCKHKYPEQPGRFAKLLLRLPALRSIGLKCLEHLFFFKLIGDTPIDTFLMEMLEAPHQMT
# Sequence of Luciferin 4-monooxygenase (Photinus pyralis) (P08659 whole entry, looked up): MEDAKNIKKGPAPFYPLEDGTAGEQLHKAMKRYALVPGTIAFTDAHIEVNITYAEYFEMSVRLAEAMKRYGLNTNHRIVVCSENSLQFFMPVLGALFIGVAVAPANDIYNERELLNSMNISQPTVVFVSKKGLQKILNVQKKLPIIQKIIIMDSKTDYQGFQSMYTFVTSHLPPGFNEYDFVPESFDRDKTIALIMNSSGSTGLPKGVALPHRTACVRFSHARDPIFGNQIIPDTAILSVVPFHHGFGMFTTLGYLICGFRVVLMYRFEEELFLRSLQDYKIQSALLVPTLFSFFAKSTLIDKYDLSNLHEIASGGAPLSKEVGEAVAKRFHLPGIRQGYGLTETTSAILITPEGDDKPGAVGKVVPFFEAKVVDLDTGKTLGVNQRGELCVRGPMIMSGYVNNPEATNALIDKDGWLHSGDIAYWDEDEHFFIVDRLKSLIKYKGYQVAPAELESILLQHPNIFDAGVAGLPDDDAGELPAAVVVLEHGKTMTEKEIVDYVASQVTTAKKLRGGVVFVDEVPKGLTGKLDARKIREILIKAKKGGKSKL
# Sequence of Nuclear receptor subfamily 1 group I member 3 (Homo sapiens) (Q14994 whole entry, looked up): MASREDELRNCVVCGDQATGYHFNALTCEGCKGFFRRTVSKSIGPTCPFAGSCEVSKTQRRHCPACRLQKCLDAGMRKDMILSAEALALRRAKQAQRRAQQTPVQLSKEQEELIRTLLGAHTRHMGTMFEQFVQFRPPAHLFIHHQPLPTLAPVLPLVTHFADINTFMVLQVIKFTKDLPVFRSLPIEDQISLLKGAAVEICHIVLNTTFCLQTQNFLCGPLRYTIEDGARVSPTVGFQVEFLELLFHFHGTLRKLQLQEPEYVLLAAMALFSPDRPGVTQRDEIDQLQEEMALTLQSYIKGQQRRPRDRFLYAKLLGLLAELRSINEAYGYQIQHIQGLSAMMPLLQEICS
SMILES,Potency [1],Potency [2],Potency [3],Potency [4],Potency [5],Potency [6],Potency [7],Potency [8],Potency [9],Potency [10],Potency [11],Potency [12],Potency [13],Potency [14],outcome [15],outcome [16],outcome [17],outcome [18]
O=C(Nc1cccc2c(=O)cc(-c3nn[nH]n3)oc12)c1ccc(OCCCCc2ccccc2)cc1,inactive,inactive,inactive,inactive,inactive,27.5 µM (active),inactive,inactive,inactive,inactive,inactive,,,,,,,
CCC1NC(=O)c2cc(S(N)(=O)=O)c(Cl)cc2N1 (centres undefined),inactive,inactive,inactive,,inactive,inactive,inactive,inactive,inactive,,inactive,,,,,,,
O=C(O)c1ccc(OCCCOc2ccc(C(=O)O)cc2)cc1,inactive,inactive,inactive,,inactive,inactive,inactive,inactive,inactive,inactive,inactive,inactive,,,,,,
NCCNCCO,inactive,inactive,inactive,inactive,,inactive,inactive,inactive,inactive,inactive,inactive,inactive,inactive,,,,,
C1C[C@@H]2[C@H]3CC[C@H](C3)[C@@H]2C1,inactive,inactive,inactive,inactive,inactive,inactive,,inactive,inactive,inactive,inactive,,,,,,,
C/C=C/C=C/C=O,inactive,inactive,inactive,,inactive,inactive,inactive,inactive,inactive,inactive,inactive,inactive,,,,,,
OC(CCN1CCCC1)(c1ccccc1)C1CCCCC1 (centres undefined),inactive,inactive,inactive,,inactive,inactive,inactive,inactive,,,inactive,,,inactive,,,,
C=C(C)CCCC(C)CCO (centres undefined),inactive,inactive,inactive,inactive,,inactive,,inactive,,,inactive,,,inactive,,,,
Cc1cc2c(OCC(CNC(C)(C)C)OC(=O)c3ccccc3)cccc2[nH]1 (centres undefined),inactive,inactive,inactive,,inactive,inactive,,inactive,inactive,inactive,inactive,,,inactive,,,,
CCC1CO1 (centres undefined),inactive,inactive,inactive,inactive,inactive,inactive,inactive,inactive,,,inactive,,,,,,,
O=C(O)CCC(=O)C(=O)O,inactive,inactive,inactive,inactive,inactive,inactive,inactive,inactive,,,inactive,,,,,,,
CCOc1ccccc1O[C@H](c1ccccc1)[C@H]1CNCCO1,inactive,inactive,inactive,,inactive,inactive,inactive,inactive,,,inactive,,,,,,,
O=c1cc(-c2ccccc2)oc2ccc3ccccc3c12,inactive,19.5 µM (active),24.3 µM (active),,inactive,0.0356 µM (active),inactive,inactive,inactive,4.86 µM (active),inactive,,,,,,,
CC(=O)[C@H]1[C@H](C#N)C[C@H]2[C@@H]3CC=C4C[C@@H](O)CC[C@]4(C)[C@H]3CC[C@@]21C,inactive,inactive,inactive,inactive,,inactive,inactive,inactive,,,inactive,,inactive,,,,,
CCOC(=O)OC(C)OC(=O)[C@@H]1N2C(=O)[C@@H](NC(=O)[C@H](N)c3ccccc3)[C@H]2SC1(C)C (some centres undefined),inactive,inactive,inactive,inactive,,inactive,inactive,inactive,inactive,inactive,inactive,,,,,,,
C[C@H]1C[C@H](O)c2ccsc2S1(=O)=O,inactive,inactive,inactive,inactive,,inactive,,inactive,inactive,inactive,inactive,inactive,,inactive,,,,
C=CCc1ccccc1OCC(O)CNC(C)C (centres undefined),inactive,inactive,inactive,,inactive,inactive,inactive,inactive,inactive,inactive,inactive,,,,inactive,inactive,,
NC1[C@H]2CN(c3nc4c(cc3F)c(=O)c(C(=O)O)cn4-c3ccc(F)cc3F)C[C@@H]12 (some centres undefined),19 µM (active),inactive,inactive,,,,inactive,,inactive,,inactive,,,,inactive,inactive,inactive,inactive
CCCC(=O)C(=O)O,inactive,inactive,inactive,inactive,inactive,inactive,inactive,inactive,inactive,inactive,inactive,,,,,,,
CN1CC(=O)N2[C@H](c3ccc4c(c3)OCO4)c3[nH]c4ccccc4c3C[C@@H]2C1=O,inactive,inactive,inactive,inactive,,inactive,inactive,inactive,inactive,inactive,inactive,,,,,,,
O=C1Cc2cc(Cl)ccc2N1,inactive,inactive,inactive,,inactive,inactive,inactive,inactive,inactive,,inactive,,inactive,inactive,,,,
COc1cc(C(=O)NCCCCCC(=O)O)cc(OC)c1OC,inactive,inactive,inactive,inactive,,,,inactive,inactive,inactive,inactive,,,,,,,
CCCCN(CCCC)C(C(N)=O)c1ccc(OC)cc1 (centres undefined),inactive,inactive,inactive,,inactive,inactive,inactive,inactive,inactive,,inactive,,,,,,,
C1COC1,inactive,inactive,inactive,inactive,inactive,inactive,inactive,inactive,inactive,inactive,inactive,,,,,,,
